Measured potencies and affinities stand elsewhere.
Target: Kelch-like ECH-associated protein 1 (Homo sapiens) + Nuclear factor erythroid 2-related factor 2 (Homo sapiens) (UniProt Q14145+Q16236)
Assay: disruptors of Keap1 binding to Nrf2 peptide – biochemical, fluorescence polarization, cherry-picked samples, dose response (AID 588683);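 note: Kelch domain of Keap1 binding a fluorescein-labelled 9mer Nrf2 peptide; more negative means stronger inhibition of peptide binding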
Conditions: plate reader; series mostly up to 26 µM; activity change, negative = inhibition: at the top concentration; call rule not given here

Sequence of Kelch-like ECH-associated protein 1 (Homo sapiens) + Nuclear factor erythroid 2-related factor 2 (Homo sapiens) (Q14145 whole entry, looked up, the tested form may be a part): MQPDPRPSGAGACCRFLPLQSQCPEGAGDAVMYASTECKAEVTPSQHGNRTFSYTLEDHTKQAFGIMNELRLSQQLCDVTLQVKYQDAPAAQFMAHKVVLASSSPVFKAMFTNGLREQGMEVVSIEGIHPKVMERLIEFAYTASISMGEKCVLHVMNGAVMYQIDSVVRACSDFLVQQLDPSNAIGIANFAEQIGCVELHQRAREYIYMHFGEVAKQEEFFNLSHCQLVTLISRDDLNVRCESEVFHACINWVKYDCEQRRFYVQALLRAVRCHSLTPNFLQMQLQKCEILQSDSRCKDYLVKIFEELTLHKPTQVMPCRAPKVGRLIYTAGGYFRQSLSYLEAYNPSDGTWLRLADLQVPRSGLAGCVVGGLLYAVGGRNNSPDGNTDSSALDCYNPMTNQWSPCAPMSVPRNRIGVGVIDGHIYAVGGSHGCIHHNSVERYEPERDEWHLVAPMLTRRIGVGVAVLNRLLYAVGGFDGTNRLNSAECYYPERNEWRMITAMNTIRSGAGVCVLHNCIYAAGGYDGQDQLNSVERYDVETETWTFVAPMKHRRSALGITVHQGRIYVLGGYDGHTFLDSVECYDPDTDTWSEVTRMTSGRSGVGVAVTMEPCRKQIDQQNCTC
Sequence of Kelch-like ECH-associated protein 1 (Homo sapiens) + Nuclear factor erythroid 2-related factor 2 (Homo sapiens) (Q16236 whole entry, looked up, the tested form may be a part): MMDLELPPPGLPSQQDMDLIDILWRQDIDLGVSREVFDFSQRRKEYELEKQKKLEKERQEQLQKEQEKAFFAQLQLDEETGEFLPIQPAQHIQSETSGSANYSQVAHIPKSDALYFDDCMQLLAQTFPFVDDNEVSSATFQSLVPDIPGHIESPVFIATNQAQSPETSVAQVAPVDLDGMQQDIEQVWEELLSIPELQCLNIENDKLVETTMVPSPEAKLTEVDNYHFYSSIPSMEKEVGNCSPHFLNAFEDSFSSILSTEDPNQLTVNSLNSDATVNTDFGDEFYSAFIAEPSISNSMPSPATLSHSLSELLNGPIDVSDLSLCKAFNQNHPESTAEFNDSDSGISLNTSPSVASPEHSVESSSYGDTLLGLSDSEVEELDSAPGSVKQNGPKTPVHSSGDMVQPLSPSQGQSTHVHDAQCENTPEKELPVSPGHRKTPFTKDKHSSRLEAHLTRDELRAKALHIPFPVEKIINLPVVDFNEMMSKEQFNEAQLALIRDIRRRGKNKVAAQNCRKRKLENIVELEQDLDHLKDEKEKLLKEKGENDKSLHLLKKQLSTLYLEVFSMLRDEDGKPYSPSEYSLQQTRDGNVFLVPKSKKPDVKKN

Activity change, negative = inhibition, inactive:
Nc1nc(SCC(=O)Nc2cc(C(F)(F)F)ccc2N2CCOCC2)n[nH]1 -1.61%, O=C(CCN1C(=O)/C(=C/c2ccco2)SC1=S)Nc1ccc(O)cc1C(=O)O 4.28%, CN(CCOc1ccc(CC2SC(=O)NC2=O)cc1)c1ccccn1 (stereo not given) -5.31%, Cc1nnc(NC(=O)c2ccc3c(c2)NC(=O)CS3)s1 -3.13%, N/C(=N/OC(=O)c1ccc(Cl)cc1)c1ncc([N+](=O)[O-])s1 0.869%, CN(C)c1ccc2cc(S(=O)(=O)O)cc(O)c2c1 1.03%, O=[N+]([O-])c1cc(C(F)(F)F)ccc1NC1CCN(Cc2ccccc2)CC1 -6.35%, Cc1ccc(O)c(C(=O)c2cnc3c(c2)c(C)nn3-c2ccccc2)c1 -0.847%, COc1ccccc1Cn1c(=S)[nH]c2ccccc2c1=O -3.77%, N=c1c(C(=O)NCc2ccc(F)cc2)cc2c(=O)n3ccccc3nc2n1Cc1cccnc1 -11.4%, O=C(NCCOCc1ccc(Cl)cc1)c1ncn[nH]1 -12.4%, CCOC(=O)c1c(=O)n(O)c2ccc(OC)cc2[n+]1[O-] -18.5%, Cc1ccc(OC(C)C(=O)N2CCN(c3ccccn3)CC2)cc1 (stereo not given) -5%, CCOc1ccc(OCCCC(=O)N(CC)CC(=O)Nc2c(F)cccc2F)cc1 1.23%, CCOC(=O)C1=C(C)NC(C)=C(C(=O)OCC)C1c1ccc([N+](=O)[O-])s1 1.9%, CCN1/C(=C\c2ccc3ccccc3[n+]2CC)Sc2cc(C)ccc21 37%, Cc1cc[n+](-c2[nH]c(=O)sc2/C=N/NC([S-])=Nc2ccccc2)cc1 39%, Cc1ccc2oc(=O)c3cnn(CC(=O)NCCC(C)C)c3c2c1 -7.73%, COc1ccc(C(=O)c2ccsc2N)cc1 -4.13%, COC(=O)c1cccc(NC(=O)NC(=O)c2ccc(Cl)cc2)c1 -10%

From PubChem BioAssay AID588683 (Broad Institute, 2011)
